Only some compounds are listed: those with a hit (about 2.3% of all), similar ones and a draw of the others.
CHRM1 agonist – agonists of human M1 muscarinic receptor | P11229 | CHO-K1 hM1, Fluo-8 calcium fluorescence, agonist mode; 0% DMSO, 100% acetylcholine EC100 | activation, % at 3 µM | hit rate 0.33% among 360,000 | AID 588814;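 active = activation above the run's mean compound activation plus 3 SD, cut at about 16% in these data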;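 also: peak over basal fluorescence ratio within a 140 s kinetic read after compound addition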
Target sequence (P11229 whole entry, looked up): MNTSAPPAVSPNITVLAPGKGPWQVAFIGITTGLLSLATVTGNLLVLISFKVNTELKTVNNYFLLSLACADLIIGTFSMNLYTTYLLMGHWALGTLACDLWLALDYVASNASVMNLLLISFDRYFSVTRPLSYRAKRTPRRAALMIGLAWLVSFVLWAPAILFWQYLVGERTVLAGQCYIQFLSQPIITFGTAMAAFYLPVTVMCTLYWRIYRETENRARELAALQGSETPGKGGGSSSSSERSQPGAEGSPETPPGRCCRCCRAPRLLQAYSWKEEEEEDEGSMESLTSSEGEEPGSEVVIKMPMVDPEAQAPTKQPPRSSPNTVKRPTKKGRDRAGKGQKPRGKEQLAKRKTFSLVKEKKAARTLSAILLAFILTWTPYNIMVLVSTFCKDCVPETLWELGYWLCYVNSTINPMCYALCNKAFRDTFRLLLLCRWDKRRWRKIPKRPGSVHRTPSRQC
CHRM1 PAM – positive allosteric modulators of human M1 muscarinic receptor; P11229; activation, % at 3 µM; hit rate 0.088% among 360,000; CHO-K1 hM1, Fluo-8 calcium fluorescence, ACh EC20; 0% = ACh EC20, 100% = maximal ACh; in the data active = activation above about 19%, passing the limit was not always enough
CHO-K1 Ca antag – M1 antagonist counterscreen hit in parental CHO-K1 cells; ATP-induced calcium, Fluo-8 fluorescence; AID 602250; inhibition, % at 3 µM; hit rate 0.6% among 360,000;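 active = inhibition above a per-plate cutoff, the plate's mean sample inhibition plus 3 SD, cut at about 24% in these data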
M1 ag parental – nonselective activator or artifact in parental CHO-K1 cells; Fluo-8 calcium fluorescence; scaled to maximal ATP response, vehicle zero; activation, % at 3 µM; hit rate 0.48% among 360,000; AID 602248; in the data active = activation above about 15%;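 also: untransfected CHO-K1 host cells lacking M1 receptor as counterscreen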
CHO-K1 Ca PAM – nonselective activator or artifact in parental CHO-K1 calcium assay | ATP EC20, Fluo-8 calcium fluorescence; 0% at ATP EC20, 100% at ATP max | AID 602247 | hit rate 0.02% among 360,000 | activation, % at 3 µM;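 active = activation above the run cutoff, the mean activation of all test compounds plus 3 SD, cut at about 40% in these data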;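 also: peak over basal fluorescence ratio in a 140 s read after ATP addition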
M1 antag – antagonists of human M1 muscarinic receptor; P11229; CHO-K1 hM1, Fluo-8 calcium fluorescence, ACh EC80 antagonist; inhibition, % at 3 µM; hit rate 1.3% among 360,000; AID 588852;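 active = percent inhibition above its own plate's cutoff, namely the mean of that plate's compound wells plus 3 SD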;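 also: peak over basal fluorescence ratio during 140 s after agonist addition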
Numbers stand for hits; . = inactive.

SMILES	CHRM1 agonist	CHRM1 PAM	CHO-K1 Ca antag	M1 ag parental	CHO-K1 Ca PAM	M1 antag
CCn1c(SCC(=O)c2ccccc2)nnc1-c1cccs1	.	.	26.1	.	.	.
O=C(c1cn(-c2ccccc2)nc1-c1ccc(F)cc1)N1CCOCC1	.	.	.	.	.	.
O=C(NCC(c1ccco1)N1CCCCC1)c1ccc(NS(=O)(=O)c2ccc(F)cc2)cc1 (configuration not stated)	.	.	.	.	.	.
CCN(CC)CCOC(=O)C(c1ccccc1)C1CCCCC1 (configuration not stated)	.	.	.	.	.	99
CCOC(=O)c1ccc(NS(=O)(=O)c2c(C)nc3sccn3c2=O)cc1	.	.	.	.	.	.
COCCN1C(=O)CCC1(C)C(=O)Nc1c(C)cccc1C (configuration not stated)	.	.	26	.	.	.
CCOC(=O)C1(Cc2ccccc2)CCCN(Cc2ccncc2)C1 (configuration not stated)	.	.	.	.	.	.
Cc1ccc(NS(=O)(=O)c2ccc(-n3cccn3)cc2)cc1C	.	.	.	.	.	27.7
CC(=O)c1ccc(NC(=O)CN2C(=O)/C(=C/C=C/c3ccccc3)SC2=S)cc1	.	.	.	.	.	.
N#Cc1ccccc1CSc1nc2ccc(NC(=O)c3ccccc3C(=O)O)cc2s1	.	.	31	.	.	.
CCOC(=O)CSc1nnc(Cn2nnc3ccccc32)n1-c1ccc(F)cc1	.	.	.	.	.	.
NS(=O)(=O)c1ccc(CNC(=O)C23CC4CC(CC(C4)C2)C3)cc1	.	.	28	.	.	.
C=CCOC(=O)C1=C[C@@H](c2cn(C(C)=O)c3ccccc23)C[C@@H](OCc2ccc(CO)cc2)O1	.	.	.	.	.	.
C[C@H](CO)N1C[C@H](C)[C@@H](CN(C)C(=O)Nc2ccccc2)Oc2c(NS(=O)(=O)c3ccc(F)cc3)cccc2C1=O	.	26	.	.	.	.
Cc1ccc(C(=O)OCC(=O)N2CCCC2)cc1	.	.	.	.	.	21
O=C1CC(=C(c2ccccc2)c2ccccc2)C(=O)N1CCCN1CCN(c2cccc(Cl)c2)CC1	.	.	.	.	.	38.5
O=C1c2ccccc2[C@@H]2C[C@@H](O)[C@H](Nc3cccc4ccccc34)CCN12	.	.	.	.	.	25.2
CCCS(=O)(=O)NC(=O)C1(C)CCN(C(=O)c2ccc(OC)cc2OC)C1 (configuration not stated)	.	.	.	.	.	.
COc1ccc(S(=O)(=O)NCC2CCCO2)c(Cl)c1Cl (configuration not stated)	.	.	.	.	.	.
CN(C)CCCOC(=O)c1ccc(Cl)cc1Cl	.	.	.	.	.	.
CC1(C(=O)Nc2ccc(F)cc2F)CCN1C(=O)CCC1CCCC1 (configuration not stated)	.	.	.	.	.	.
COc1ccc(NC(=O)CSc2nc(N)c(NC(=O)c3ccccc3F)c(=O)[nH]2)cc1	.	.	.	.	.	.
COC(=O)C(NC(=O)c1ccccc1Cl)(Nc1ncc(S(=O)(=O)c2ccc([N+](=O)[O-])cc2)s1)C(F)(F)F (configuration not stated)	22	.	.	.	.	.
Cc1cnc(NC(=O)CSc2ncc(-c3ccccc3)n2Cc2ccco2)s1	21	.	.	.	.	.
Cn1c(=O)n(C)c2cc(S(=O)(=O)Nc3ccccc3O)ccc21	.	.	.	.	.	.
C=CCOc1cccc(C(=O)N2CCCC(Nc3ccc4c(c3)OCCO4)C2)c1 (configuration not stated)	.	.	57	.	.	.
O=C(Nc1ccc(O)cc1)c1ccccc1OCc1ccccc1	.	.	.	16.1	.	.
CC1CN(C)C(C)C/C1=N/Oc1ccccc1[N+](=O)[O-] (configuration not stated)	.	.	.	.	.	42
Cc1ccc(CCNC(=O)c2ccc(CS(=O)(=O)Cc3ccc(F)cc3)o2)cc1	.	.	.	.	.	.
CCOc1ccc(S(=O)(=O)Nc2nc3ccccc3nc2-n2ccc(=NC(=O)c3ccccc3C)cc2)cc1	21.4	.	25.4	23.9	.	.

Bioassay records as filed in PubChem BioAssay.
